According to PubChem BioAssay:
Active and inactive are the calls of the source.

What was measured:
[1] = optical density shifts of acrAB sulA E. coli – strain DRC41, OD650, 48 h, E. coli filamentation inducer project, primary screen (AID 1152); settings: higher = more signal, called active from +8 up or from −8 down;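 further: E. coli MC1000 strain DRC41 lacking acrAB efflux pump and sulA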
[2] = probe aLefty1 binding on compound microarray – biochemical, small-molecule microarray, 635/667 nm fluorescence, primary screen (AID 1153); settings: higher = more signal;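 further: score merges spot fluorescence with signal-to-noise ratio from the scanned slide images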
[3] = plasmodial surface anion channel blockers, osmotic lysis – cell-based, P. falciparum Indochina, OD700, 1 h, primary screen (AID 1154); settings: P. falciparum Indochina infected RBC osmotic lysis, higher = more signal, called active from +8 up or from −8 down
[4] = plasmodial surface anion channel blockers, osmotic lysis – cell-based, P. falciparum Indochina, OD700, 2 h, primary screen (AID 1155);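 further: lysis reports solute entry through the parasite surface anion channel PSAC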; settings: P. falciparum Indochina infected erythrocytes, higher = more signal, called active from +8 up or from −8 down
[5] = changes in parasitized red cell lysis, either direction – P. falciparum Indochina, OD700, 3 h, PSAC antagonist project, primary screen (AID 1156); settings: P. falciparum-infected erythrocytes, osmotic lysis, higher = more signal, called active from +8 up or from −8 down
[6] = plasmodial surface anion channel blockers, osmotic lysis – cell-based, P. falciparum Indochina, OD700, 18 h, primary screen (AID 1157); settings: P. falciparum Indochina infected erythrocytes, osmotic lysis OD700, 18 h; higher = more signal, called active from +8 up or from −8 down
[7] = S6 kinase pathway phospho-S6 level changes – cell-based, A549, cytoblot, luminescence, serum-stimulated, primary screen (AID 1158); settings: 5 h, higher = more signal;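 further: serum-stimulated A549 lung adenocarcinoma cells; signal is phosphorylated S6 detected by cytoblot immunostaining with HRP secondary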
[8] = molecular target: NADPH oxidase 2 (Homo sapiens) (UniProt P04839); experiment: compounds shifting NOX2 Amplex Red fluorescence – cell-based, HEK293-NOX2, PMA-stimulated, NOX inhibitor project, primary screen (AID 1159); settings: 45 min, higher = more signal, called active from +8 up or from −8 down; further: test concentration not given here
Chain of NADPH oxidase 2 (Homo sapiens) (P04839 whole entry, looked up): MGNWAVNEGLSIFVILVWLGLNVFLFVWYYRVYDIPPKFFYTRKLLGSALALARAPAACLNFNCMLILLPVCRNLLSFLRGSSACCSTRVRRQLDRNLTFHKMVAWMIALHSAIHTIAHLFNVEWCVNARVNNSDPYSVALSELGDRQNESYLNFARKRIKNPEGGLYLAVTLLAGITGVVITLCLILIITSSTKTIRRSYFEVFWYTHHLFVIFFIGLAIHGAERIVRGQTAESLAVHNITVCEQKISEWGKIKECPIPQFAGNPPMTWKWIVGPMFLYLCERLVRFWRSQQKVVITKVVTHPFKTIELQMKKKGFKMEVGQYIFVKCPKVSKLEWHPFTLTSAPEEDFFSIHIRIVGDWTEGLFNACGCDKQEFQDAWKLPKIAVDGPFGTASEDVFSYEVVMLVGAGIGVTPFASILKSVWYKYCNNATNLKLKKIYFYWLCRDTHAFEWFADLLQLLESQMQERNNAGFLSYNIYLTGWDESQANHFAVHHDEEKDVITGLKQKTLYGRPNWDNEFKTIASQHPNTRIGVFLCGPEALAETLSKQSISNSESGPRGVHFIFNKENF

[9] = molecular target: NADPH oxidase 4 (Homo sapiens) (UniProt Q9NPH5); experiment: compounds shifting NOX4 Amplex Red fluorescence – cell-based, HEK293-NOX4, tetracycline-induced, NOX inhibitor project, primary screen (AID 1160); settings: HEK293-NOX4, Amplex Red H2O2 fluorescence, 45 min; higher = more signal, called active from +8 up or from −8 down
Chain of NADPH oxidase 4 (Homo sapiens) (Q9NPH5 whole entry, looked up): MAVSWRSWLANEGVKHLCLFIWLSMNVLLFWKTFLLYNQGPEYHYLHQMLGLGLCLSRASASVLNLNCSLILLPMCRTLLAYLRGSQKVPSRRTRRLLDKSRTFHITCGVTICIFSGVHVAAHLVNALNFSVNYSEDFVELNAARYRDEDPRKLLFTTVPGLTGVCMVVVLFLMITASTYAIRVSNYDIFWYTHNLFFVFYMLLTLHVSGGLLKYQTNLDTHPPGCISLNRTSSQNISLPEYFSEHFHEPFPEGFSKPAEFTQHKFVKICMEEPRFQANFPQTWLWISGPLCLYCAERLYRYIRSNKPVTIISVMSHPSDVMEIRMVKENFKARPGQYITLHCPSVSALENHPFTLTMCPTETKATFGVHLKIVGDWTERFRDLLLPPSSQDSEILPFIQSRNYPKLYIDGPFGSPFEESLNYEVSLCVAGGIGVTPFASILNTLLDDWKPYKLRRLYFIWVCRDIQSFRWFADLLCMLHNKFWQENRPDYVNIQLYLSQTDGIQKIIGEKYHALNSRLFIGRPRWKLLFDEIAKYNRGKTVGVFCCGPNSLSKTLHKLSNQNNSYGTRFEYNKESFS

[10] = molecular target: NADPH oxidase 5 (Homo sapiens) (UniProt Q96PH1); experiment: compounds shifting NOX5 Amplex Red fluorescence – cell-based, HEK293-NOX5, NOX inhibitor project, primary screen (AID 1161); settings: HEK293-NOX5, ionomycin, 45 min, higher = more signal
Chain of NADPH oxidase 5 (Homo sapiens) (Q96PH1 whole entry, looked up): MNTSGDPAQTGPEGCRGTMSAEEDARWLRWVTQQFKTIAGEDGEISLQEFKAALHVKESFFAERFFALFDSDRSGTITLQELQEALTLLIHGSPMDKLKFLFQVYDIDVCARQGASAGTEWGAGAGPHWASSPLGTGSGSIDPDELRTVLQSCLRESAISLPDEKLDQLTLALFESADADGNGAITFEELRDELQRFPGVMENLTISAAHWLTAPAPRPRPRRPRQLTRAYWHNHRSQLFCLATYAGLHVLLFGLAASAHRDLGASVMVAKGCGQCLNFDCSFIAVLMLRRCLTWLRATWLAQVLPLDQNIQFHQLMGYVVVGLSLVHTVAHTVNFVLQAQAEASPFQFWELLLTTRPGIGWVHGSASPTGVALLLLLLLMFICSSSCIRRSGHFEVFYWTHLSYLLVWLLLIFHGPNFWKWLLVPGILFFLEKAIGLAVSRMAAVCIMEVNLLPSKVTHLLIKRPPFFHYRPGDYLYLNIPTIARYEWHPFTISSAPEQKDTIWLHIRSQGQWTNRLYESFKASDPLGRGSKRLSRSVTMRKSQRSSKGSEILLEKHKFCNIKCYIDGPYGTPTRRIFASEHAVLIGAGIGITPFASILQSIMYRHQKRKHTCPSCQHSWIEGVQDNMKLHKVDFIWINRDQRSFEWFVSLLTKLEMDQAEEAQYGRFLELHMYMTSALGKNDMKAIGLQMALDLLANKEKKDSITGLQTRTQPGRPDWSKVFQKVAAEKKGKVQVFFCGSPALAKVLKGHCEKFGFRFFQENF

Structure (SMILES) | z-score [1] | composite z-score [2] | z-score [3] | z-score [4] | z-score [5] | z-score [6] | z-score [7] | z-score [8] | z-score [9] | z-score [10]
CC[C@@H](c1ccccc1)n1c(=O)n2n(c1=O)[C@H]1[C@H](O)[C@@H]3O[C@@H]3C(=NOC[C@@H](O)COCc3ccco3)[C@H]1CC2 | -0.389 (inactive) | -0.89 | 1.34 (inactive) | -0.339 (inactive) | -0.18 (inactive) | -0.381 (inactive) | 0.225 | -0.892 (inactive) | 0.796 (inactive) | 1.36
CO[C@H]1COC(=O)[C@H](C)NC(=O)[C@@H](C)COC(=O)[C@H]2CCCN2C(=O)CC=C[C@H]1C | -0.0911 (inactive) | -0.194 | 0.551 (inactive) | 0.453 (inactive) | 0.603 (inactive) | 0.293 (inactive) | 0.203 | -0.752 (inactive) | 0.0917 (inactive) | 0.363
CCCCC#C[C@@H]1C=C[C@H](OC(C)=O)[C@@H](COC(C)=O)O1 | -0.656 (inactive) | -0.0111 | 0.604 (inactive) | 0.364 (inactive) | -0.89 (inactive) | -0.0473 (inactive) | -0.268 | -2.78 (inactive) | 1.05 (inactive) | 2.02
O=c1n(-c2ccccc2)c(=O)n2n1CC[C@@H]1C(=NOCc3ccccc3)[C@H]3O[C@H]3[C@@H](O)[C@@H]12 | -0.422 (inactive) | -0.514 | 6.33 (inactive) | 0.0311 (inactive) | 0.349 (inactive) | 0.425 (inactive) | -0.302 | -3.43 (inactive) | -0.13 (inactive) | 0.183
CCCNC(=O)OC[C@H]1O[C@H](CCON=C(C)CCC(=O)OC[C@H]2O[C@H](c3ccccc3)C=C[C@@H]2Oc2ccc(OC)cc2)C=C[C@@H]1Oc1ccc(OC)cc1 | 0.3 (inactive) | -0.0477 | 2.17 (inactive) | 0.767 (inactive) | 0.753 (inactive) | 0.49 (inactive) | -0.441 | -0.245 (inactive) | 0.337 (inactive) | -0.295
COc1cc(O)c(C(=O)C=Cc2ccc3c(c2)OCO3)c(OC)c1 | -0.59 (inactive) | 0.0056 | 18.9 (active) | 2.42 (inactive) | 0.484 (inactive) | 0.885 (inactive) | -0.523 | 0.0679 (inactive) | 0.142 (inactive) | -0.0252
COc1ccc(O[C@H]2C=C[C@@H](c3ccccc3)O[C@@H]2CON=C2[C@H]3CCn4c(=O)n(-c5ccccc5)c(=O)n4[C@H]3[C@H](O)[C@@H]3O[C@H]23)cc1 | -0.402 (inactive) | -0.012 | 8.37 (active) | 1.25 (inactive) | 0.671 (inactive) | 0.858 (inactive) | -0.511 | -1.37 (inactive) | -0.132 (inactive) | -0.17
CC(C)=CCCC(C)=CCON=C1C[C@@H](O)[C@@H](O)[C@@H]2[C@@H]3C(=O)N(C(C)(C)C)C(=O)[C@@H]3CC[C@@H]12 | -1.31 (inactive) | 0.167 | 1.43 (inactive) | 0.761 (inactive) | 0.916 (inactive) | 0.821 (inactive) | -0.227 | -1.14 (inactive) | -1.2 (inactive) | -0.411
CCOC(=O)NN=C1C[C@@H](O)[C@@H](O)[C@@H]2[C@@H]3C(=O)N(c4ccc(F)cc4F)C(=O)[C@@H]3CC[C@@H]12 | -0.588 (inactive) | 0.197 | 1.73 (inactive) | 0.719 (inactive) | 0.171 (inactive) | 0.0581 (inactive) | -0.561 | 0.992 (inactive) | 0.605 (inactive) | -0.407
CC(=O)OC[C@H]1O[C@H](CCON=C2[C@H]3CCn4c(=O)n(-c5ccccc5)c(=O)n4[C@H]3[C@H](O)[C@@H]3O[C@H]23)C=C[C@@H]1OC(C)=O | 0.0711 (inactive) | 0.637 | 0.553 (inactive) | 0.0612 (inactive) | -0.192 (inactive) | 0.269 (inactive) | -0.84 | -0.564 (inactive) | 0.0641 (inactive) | -0.0303
COC(=O)[C@@H]1CC[C@H](C)[C@@H](c2ccc(C)cc2)N1C(=O)c1ccc(C=NOC[C@@H](C)[C@H](OCc2ccccc2)C(C)C)cc1 | -1.07 (inactive) | -0.18 | 1.25 (inactive) | -1.62 (inactive) | -0.467 (inactive) | -1.35 (inactive) | 2.57 | -1.28 (inactive) | -0.428 (inactive) | 0.388
COC(=O)[C@H](C)NC(=O)CCC1CC(OC(=O)NCCc2ccc(F)cc2)CC2(CCCC(COC(=O)NCCC(C)C)O2)O1 (stereo not given in full) | -0.484 (inactive) | 0.0844 | 21.1 (active) | 4.7 (inactive) | 0.0444 (inactive) | 0.266 (inactive) | 1.14 | 0.341 (inactive) | 0.302 (inactive) | -0.385
O=C1CCCC(C2=CCCCC2=O)C1 (stereo not given) | -0.316 (inactive) | -0.0224 | 0.599 (inactive) | -0.349 (inactive) | 0.231 (inactive) | -0.168 (inactive) | 0.142 | -0.7 (inactive) | -0.427 (inactive) | -0.253
C[n+]1ccc(-c2ccc(CO)cc2)cc1 | 0.209 (inactive) | -0.0303 | -0.8 (inactive) | -0.376 (inactive) | -1.05 (inactive) | -0.0148 (inactive) | -0.6 | -0.225 (inactive) | -0.0911 (inactive) | -3.04
COC(=O)[C@H](C)NC(=O)CCC1CC(OC(=O)NCc2ccc3c(c2)OCO3)CC2(CCCC(COC(=O)NCCc3ccccc3OC)O2)O1 (stereo not given in full) | -0.0563 (inactive) | -0.162 | 20.9 (active) | 5.56 (inactive) | -0.257 (inactive) | 0.566 (inactive) | 1.15 | 0.221 (inactive) | 0.301 (inactive) | 0.339
CON=C(C)CCC(=O)OC[C@H]1O[C@H](c2ccccc2)C=C[C@@H]1Oc1ccc(OC)cc1 | -2.31 (inactive) | -0.196 | 5.54 (inactive) | 1.17 (inactive) | 12.7 (active) | 0.49 (inactive) | -0.312 | -2.7 (inactive) | -0.458 (inactive) | -4.44
